Hits are enriched below; roughly 3.7% of the tested compounds scored in any of these assays.
tim10-1 inh: growth inhibitors of tim10-1 mutant yeast, primary screen, luminescence, uHTS; 330,000 compounds, 2.2% hits; S. cerevisiae tim10-1 ts strain growth, BacTiter-Glo, 24 h; AID 463190, 2010; inhibition, % at 20 µM;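 active = inhibition of at least 40%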;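 also: mutant grown at 25 °C; 0% = DMSO wells with yeast and 100% = wells holding no yeast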
tim23-1 inh: growth inhibitors of tim23-1 mutant yeast, primary screen, luminescence, uHTS. 330,000 compounds, 1.3% hits. S. cerevisiae tim23-1 growth, BacTiter-Glo luminescence, 24 h. inhibition, % at 20 µM;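 active = growth inhibition of the mutant yeast at or above 50%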;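 also: temperature-sensitive mutant grown at 25 °C; plate controls were DMSO-treated mutant yeast for no effect and medium wells lacking yeast for full effect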
Rce1 inh: yeast Rce1p protease inhibitors, primary screen, biochemical, fluorescence, cell-free homogeneous; calls only; yeast membranes, quenched prenylated peptide cleavage fluorescence; 290,000 compounds, 0.27% hits; CAAX prenyl protease 2 (Saccharomyces cerevisiae (strain ATCC 204508 / S288c)), Q03530;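 active = fall in fluorescence gain of 50% or more versus controls, with final raw signal at or below 3038400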;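 also: plate controls were neutral control wells for no effect and wells lacking membranes for full effect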
Target sequence (Q03530 whole entry, looked up): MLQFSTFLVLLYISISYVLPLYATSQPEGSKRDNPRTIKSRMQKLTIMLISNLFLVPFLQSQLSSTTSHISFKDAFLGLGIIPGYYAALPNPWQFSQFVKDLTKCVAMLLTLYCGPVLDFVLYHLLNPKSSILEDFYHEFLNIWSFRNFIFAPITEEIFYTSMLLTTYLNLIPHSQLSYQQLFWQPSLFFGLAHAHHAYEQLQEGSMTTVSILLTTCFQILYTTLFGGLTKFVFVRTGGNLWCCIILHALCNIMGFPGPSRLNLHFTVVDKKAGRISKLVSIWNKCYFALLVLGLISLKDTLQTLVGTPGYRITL
TIM10 inh: growth inhibitors of isogenic TIM10 control yeast, primary screen, counter-screen for tim10-1 yeast inhibitor project, luminescence, uHTS; 330,000 compounds, 1.4% hits; inhibition, % at 10 µM; AID 463195, 2010; S. cerevisiae TIM10 strain growth, BacTiter-Glo luminescence, 24 h;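 active = inhibition of 40% or more at the single tested concentration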;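 also: wild-type TIM10 isogenic control strain grown at permissive 25 °C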
PfHsp90 yeast 2: growth inhibition of PfHsp90-expressing yeast, primary screen, antimalarial PfHsp90 inhibitor project, S. cerevisiae, BacTiter-Glo luminescence, single point, set 2. BacTiter-Glo ATP, 48 h; yeast lacking PDR1 and PDR3 efflux regulators. inhibition, % at 9.4 µM. 310,000 compounds, 0.32% hits. AID 504621, 2011;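 active = every replicate shows inhibition above about 80%, whatever the replicate mean, limit read from the data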;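 also: 0% = DMSO neutral controls and 100% = 20 µM radicicol positive controls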
tim10-1 confirm: growth inhibitors of tim10-1 mutant yeast, confirmation, single concentration, luminescence, S. cerevisiae | shares compounds with tim10-1 inh | S. cerevisiae tim10-1 ts strain growth, BacTiter-Glo, 24 h | inhibition, % at 20 µM | 7,400 compounds, 56% hits | AID 463213, 2010;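 active = inhibition of yeast growth at or above a set limit in either of two repeat tests at 20 µM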;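 also: tim10-1 mutant grown at permissive 25 °C to find synthetic lethal compounds; 0% = DMSO yeast wells and 100% = medium wells without yeast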
tim10 confirm: growth inhibitors of wild-type TIM10 yeast, confirmation, counter-screen for tim10-1 synthetic lethality project, single concentration, luminescence, S. cerevisiae. AID 463215, 2010. 4,600 compounds, 63% hits. shares compounds with TIM10 inh. S. cerevisiae tim10 strain growth, BacTiter-Glo luminescence, 24 h. inhibition, % at 10 µM;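 active = inhibition of yeast growth at or above a set limit in either of two replicates at 10 µM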;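 also: this counterscreen used the strain with wild-type TIM10; 0% = yeast with DMSO and 100% = medium wells lacking yeast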
* = called active by the depositor.

Results for CC1=CC(C)(C)N2C(=O)C3(SCC(=O)N3c3ccc(F)cc3)c3cc(C)cc1c32 (configuration not stated) ?
tim10-1 inh: 46.3*; tim23-1 inh: 43.4; Rce1 inh: inactive; TIM10 inh: 41.2*; tim10-1 confirm: 25.7; tim10 confirm: 37.4*

Results for O=C(NCc1cccnc1)c1ccc(-c2ccc(Cl)cc2)o1 ?
tim10-1 inh: 18.9; tim23-1 inh: 9.6; Rce1 inh: inactive; TIM10 inh: 0.4; PfHsp90 yeast 2: 23.3

How did COc1ccc(C(=O)Nc2nc3cc4c(cc3s2)OCO4)c(OC)c1 do in these assays?
tim10-1 inh: -4.6; tim23-1 inh: -27.4; Rce1 inh: inactive; TIM10 inh: -17.1; PfHsp90 yeast 2: -11.8

Results for Nc1cc(OC(=O)c2cccs2)nn1S(=O)(=O)c1ccc(F)cc1 ?
tim10-1 inh: 41.2*; tim23-1 inh: 43.6; Rce1 inh: inactive; TIM10 inh: 52.6*; PfHsp90 yeast 2: 3.0; tim10-1 confirm: 31.1*; tim10 confirm: 23.1

Results for COC(=O)c1cc(N2C(=O)C3C(C2=O)C2(C)C=CC3(C)O2)ccc1Cl (configuration not stated) ?
tim10-1 inh: 53.3*; tim23-1 inh: 18.0; Rce1 inh: inactive; TIM10 inh: 82.7*; tim10-1 confirm: 75.5*; tim10 confirm: 89.7*

What do the screens show for `O=C(CN1C(=O)NC2(CCCCCC2)C1=O)c1ccc(F)cc1`?
tim10-1 inh: -34.0; tim23-1 inh: -9.9; Rce1 inh: inactive; TIM10 inh: -14.3; PfHsp90 yeast 2: -23.1

How did COc1ccc(CC(=O)Nc2cc(Cl)ccc2C(=O)O)cc1 do in these assays?
tim10-1 inh: -2.4; tim23-1 inh: 11.3; Rce1 inh: inactive; TIM10 inh: 6.5; PfHsp90 yeast 2: -24.4

How did CCOc1ccc(/C=C2\SC(N3CCc4ccccc4C3)=NC2=O)cc1 do in these assays?
tim10-1 inh: 47.3*; tim23-1 inh: 28.0; Rce1 inh: inactive; TIM10 inh: 53.8*; PfHsp90 yeast 2: -44.1; tim10-1 confirm: 35.5*; tim10 confirm: 18.6

What do the screens show for `O=c1[nH]nc(SCCS(=O)(=O)c2ccc(F)cc2)n1-c1ccc2c(c1)OCCO2`?
tim10-1 inh: 9.1; tim23-1 inh: 20.5; Rce1 inh: inactive; TIM10 inh: 14.3; PfHsp90 yeast 2: -5.5

How did Cc1ccc(/C(N)=N/OC(=O)COc2ccccc2Cl)cc1 do in these assays?
tim10-1 inh: 61.4*; tim23-1 inh: 49.9; Rce1 inh: inactive; TIM10 inh: 40.0; tim10-1 confirm: 41.8*; tim10 confirm: 43.4*

Results for COc1cc2c(cc1OC)C(c1cc(Br)ccc1F)N(C(=O)CCl)CC2 (configuration not stated) ?
tim10-1 inh: 41.5*; tim23-1 inh: 45.9; Rce1 inh: inactive; TIM10 inh: 45.2*; PfHsp90 yeast 2: 7.5; tim10-1 confirm: 40.4*; tim10 confirm: 43.1*

How did Cc1ccc(OCCC(=O)OCC(=O)N2CCN(S(=O)(=O)c3ccc(C)cc3)CC2)cc1 do in these assays?
tim10-1 inh: 25.4; tim23-1 inh: 18.0; Rce1 inh: inactive; TIM10 inh: 11.6

How did O=C(O)/C=C/C(=O)NC1CCC(CC2CCC(NC(=O)/C=C/C(=O)O)CC2)CC1 (configuration not stated) do in these assays?
tim10-1 inh: 14.2; tim23-1 inh: 12.7; Rce1 inh: inactive; TIM10 inh: 0.9; PfHsp90 yeast 2: -17.8

Results for C=C1C(=O)O[C@@H]2[C@H]3O[C@]3(C)CC/C=C(\C)CC[C@@H]12 ?
tim10-1 inh: 53.9*; tim23-1 inh: 46.4; TIM10 inh: 48.7*; PfHsp90 yeast 2: -5.6; tim10-1 confirm: 37.7*; tim10 confirm: 53.1*

What do the screens show for `CC(C)(Oc1ccc(Cl)cc1)C(=O)N(Cc1ccccc1)c1ccccn1`?
tim10-1 inh: 19.4; tim23-1 inh: 24.8; Rce1 inh: inactive; TIM10 inh: -6.5; PfHsp90 yeast 2: -18.4

How did COc1ccc(OCC(=O)O/N=C(\N)Cc2ccc(Cl)cc2)cc1 do in these assays?
tim10-1 inh: 62.3*; tim23-1 inh: 47.3; Rce1 inh: inactive; TIM10 inh: 54.1*; PfHsp90 yeast 2: -4.1; tim10-1 confirm: 57.7*; tim10 confirm: -40.0

Results for Cc1ccc(CSCC(=O)N2CCN(Cc3ccc4c(c3)OCO4)CC2)cc1 ?
tim10-1 inh: 56.8*; tim23-1 inh: 38.6; Rce1 inh: inactive; TIM10 inh: 41.0*; PfHsp90 yeast 2: 11.6; tim10-1 confirm: 40.5*; tim10 confirm: -23.8

Results for COc1cc2c(cc1OC)C(c1ccc(-c3cc(Cl)ccc3Cl)o1)=NCC2 ?
tim10-1 inh: 45.8*; tim23-1 inh: -2.4; Rce1 inh: inactive; TIM10 inh: 45.1*; PfHsp90 yeast 2: -17.0; tim10-1 confirm: 43.5*; tim10 confirm: 45.5*

Results for NC(=O)c1ccc(NC(=O)COC(=O)CCCOc2ccccc2)cc1 ?
tim10-1 inh: -18.1; tim23-1 inh: -15.6; TIM10 inh: -8.9; PfHsp90 yeast 2: -17.7

What do the screens show for `COC(=O)N1C(=O)[C@](c2ccccc2)(C2CCCCC2)N1C(=O)OC`?
tim10-1 inh: 49.0*; tim23-1 inh: 48.8; Rce1 inh: inactive; TIM10 inh: 43.5*; PfHsp90 yeast 2: 3.1; tim10-1 confirm: 32.3*; tim10 confirm: 39.3*

How did Cc1cccc(NC2=C(Cl)C(=O)OC2NC(=O)c2ccccc2)c1 (configuration not stated) do in these assays?
tim10-1 inh: -2.7; tim23-1 inh: -7.5; Rce1 inh: inactive; TIM10 inh: 1.5; PfHsp90 yeast 2: -13.3

How did COc1ccc(CNC(=O)C(C)c2ccc([N+](=O)[O-])cc2)cc1 (configuration not stated) do in these assays?
tim10-1 inh: 24.3; tim23-1 inh: 23.2; Rce1 inh: inactive; TIM10 inh: -4.6; PfHsp90 yeast 2: -0.9

Results for COc1cc2c(cc1OC)C(c1ccc(-c3ccccc3Cl)o1)=NCC2 ?
tim10-1 inh: 46.0*; tim23-1 inh: 49.0; Rce1 inh: inactive; TIM10 inh: 45.6*; tim10-1 confirm: 40.4*; tim10 confirm: 47.3*

Results for CCN1C[C@@H]2[C@@H]3C(=O)N(C)C(=O)[C@@H]3[C@](C)(C(=O)OC)N2C1=NC ?
tim10-1 inh: 0.8; tim23-1 inh: 21.3; TIM10 inh: -14.4; PfHsp90 yeast 2: 0.2

Assay outcomes from PubChem BioAssay.
